Measured values: the supplement of paper PMC13380429

What follows are compounds tested on Vero E6 infected with SARS-CoV-2 (assay: inhibition of SARS-CoV-2 cytopathic effect; higher = more antiviral protection, active = above 15). Settings: 833.33 nM; 48 h.
For CC(=C(CCOC(=O)C(C)C)SSC(CCOC(=O)C(C)C)=C(C)N(C=O)Cc1cnc(C)nc1N)N(C=O)Cc1cnc(C)nc1N (stereo in doubt) [sulbutiamine], the “inhibition of SARS-CoV-2 cytopathic effect” value (“inhibition” below) was -4.07% (inactive).
c1ccc2c(c1)Sc1ccccc1N2C[C@H]1CN2CCC1CC2 [levomequitazine] was tested, and the “inhibition” value was -7.33% (inactive).
For CCCC(=O)Nc1cccc(NC(=O)c2ccccc2Br)c1, the “inhibition” value was -1.59% (inactive).
C[C@@H]1COC(Nc2ccc3ncnc(Nc4ccc(OCc5nccs5)c(Cl)c4)c3c2)=N1 was tested, and the “inhibition” value was -3.55% (inactive).
In the case of CNC(=O)c1ccc(-c2cnc3ncc(Cc4ccc5ncccc5c4)n3n2)cc1F, the “inhibition” value is reported as 2.22% (inactive).
In the case of O=C(O)/C=C\c1c[nH]cn1 [cis-Urocanic acid], the “inhibition” value is reported as -0.955% (inactive).
In the case of CCC(=O)O[C@@H](O[P@@](=O)(CCCCc1ccccc1)CC(=O)N1C[C@H](C2CCCCC2)C[C@H]1C(=O)O)C(C)C [fosinopril], the “inhibition” value is reported as 1.19% (inactive).
In the case of O=C(O)C(=O)c1cn(Cc2ccccc2)c2ccc(-c3ccc(OC(F)(F)F)cc3)cc12 [tiplaxtinin], the “inhibition” value is reported as 2.13% (inactive).
For NC[C@H](O)c1ccc(O)c(O)c1 [norepinephrine], the “inhibition” value was 0.33% (inactive).
In the case of C1CCN2C[C@@H]3C[C@@H](CN4CCCC[C@@H]34)[C@H]2C1 [sparteine-sulfate], the “inhibition” value is reported as 1.05% (inactive).
COc1ccc2c3c1O[C@H]1C[C@@H](O)C=C[C@@]31CCN(C)C2 [galantamine] was tested, and the “inhibition” value was 2.11% (inactive).
For c1ccc(CC2=NCCN2)cc1 [tolazoline], the “inhibition” value was 2.41% (inactive).
CC(C)(C)OC(=O)N[C@H]1CCCCC/C=C\[C@@H]2C[C@@]2(C(=O)NS(=O)(=O)C2CC2)NC(=O)[C@@H]2C[C@@H](OC(=O)N3Cc4cccc(F)c4C3)CN2C1=O [danoprevir] was tested, and the “inhibition” value was 0.24% (inactive).
In the case of CN(C)CCN1C(=O)c2cccc3cc(NC(N)=O)cc(c23)C1=O [unbs-5162], the “inhibition” value is reported as 0.4% (inactive).
For CC(C)(COP(=O)(O)OP(=O)(O)OC[C@H]1O[C@@H](n2cnc3c(N)ncnc32)[C@H](O)[C@@H]1OP(=O)(O)O)[C@@H](O)C(=O)NCCC(=O)NCCS [coenzyme-A], the “inhibition” value was 1.91% (inactive).

Same assay, conditions: 10000 nM; 48 h
For CC(C)n1nc(C#Cc2ccccc2)c2c(N)ncnc21, the “inhibition” value was 3.02% (inactive).
Nc1ccc([As](=O)(O)O)cc1 [arsanilic-acid] was tested, and the “inhibition” value was -0.8% (inactive).
Nc1ccc(C(=O)NCC(=O)O)cc1 [4-aminohippuric-acid] was tested, and the “inhibition” value was -1.9% (inactive).
For CC(C)[C@@H](C(=O)Nc1nccs1)c1ccc(Cl)cc1, the “inhibition” value was 1.55% (inactive).
For NC(=O)[C@H]1CCS[C@@H]2C[C@]3(CCCN3C(=O)Cc3ccc(NC(=O)COc4ccc(Cl)cc4Cl)cc3)C(=O)N12, the “inhibition” value was -6.32% (inactive).
In the case of CN1CCC(Nc2ncc3ncnc(Nc4ccc(F)c(Cl)c4)c3n2)CC1, the “inhibition” value is reported as -2.79% (inactive).
CCCCc1nc(Cl)c(CO)n1Cc1ccc(-c2ccccc2-c2nnn[nH]2)cc1 [losartan] was tested, and the “inhibition” value was -1.4% (inactive).
With O=C(O)Cc1cccc(OCCCN(Cc2cccc(C(F)(F)F)c2Cl)CC(c2ccccc2)c2ccccc2)c1 the “inhibition” value was 8.79% (inactive).
In the case of CC(C)C[C@H](NC(=O)CNC(=O)c1cc(Cl)ccc1Cl)B(O)O [ixazomib], the “inhibition” value is reported as 22.9% (active).
C[C@@H](C(=O)O)c1ccc(-c2ccccc2)c(F)c1 (racemic) [flurbiprofen-(+/-)] was tested, and the “inhibition” value was -0.637% (inactive).
For CC(=O)SC[C@@H](C)C(=O)N1CCC[C@H]1C(=O)N[C@@H](Cc1ccccc1)C(=O)O [alacepril], the “inhibition” value was -0.44% (inactive).
For N[C@@H](C(=O)N[C@@H]1C(=O)N2C(C(=O)O)=C(Cl)CS[C@H]12)c1ccccc1 [cefaclor], the “inhibition” value was 5.72% (inactive).
CC1(C)Cc2c(-c3ccccc3)c(-c3ccc(Cl)cc3)c(CC(=O)O)n2C1 [licofelone] was tested, and the “inhibition” value was 2.49% (inactive).
Oc1ccc(C2CNCCc3c2cc(O)c(O)c3Cl)cc1 (stereo not given) [fenoldopam] was tested, and the “inhibition” value was -5.61% (inactive).
With FC(F)(F)c1cccc(-c2noc(-c3cc(-c4ccccc4)c(C(F)(F)F)s3)n2)c1 the “inhibition” value was 1.68% (inactive).
CC[C@@H](c1ccc(F)c(F)c1)n1c(C(=O)OC)c(-c2ccno2)[nH]c1=S was tested, and the “inhibition” value was -0.12% (inactive).
With CC1(C)S[C@@H]2[C@H](NC(=O)Cc3ccccc3)C(=O)N2[C@H]1C(=O)O [benzylpenicillin] the “inhibition” value was -2.39% (inactive).
For Nc1ccc(S(=O)(=O)Nc2ccc(Cl)nn2)cc1 [sulfachlorpyridazine], the “inhibition” value was 0.69% (inactive).
With O=C(/C=C/c1ccc(O)c(O)c1)c1ccc(O)cc1O [butein] the “inhibition” value was 12.1% (inactive).
In the case of CC(C(=O)O)c1ccc(CC2CCCC2=O)cc1 (stereo not given) [loxoprofen], the “inhibition” value is reported as 2.16% (inactive).
For Cc1cc(O)c(C(=O)N[C@@H](C(=O)N[C@@H]2C(=O)N3C(C(=O)O)=C(CSc4nnnn4C)CS[C@H]23)c2ccc(O)cc2)cn1 [cefpiramide], the “inhibition” value was 3.6% (inactive).
CCCCNC(=O)[C@@H]1Cc2ccccc2N1C(=O)[C@@H](N)CC [butabindide] was tested, and the “inhibition” value was 2.75% (inactive).
C=CCN1CCCC1CNC(=O)c1cc2nn[nH]c2cc1OC (stereo not given) [alizapride] was tested, and the “inhibition” value was -0.58% (inactive).
In the case of O=Nc1c(-c2c(O)[nH]c3cc(Br)ccc23)[nH]c2ccccc12 [GSK-3-inhibitor-IX], the “inhibition” value is reported as -4.11% (inactive).
In the case of Cc1onc(-c2ccccc2)c1C(=O)N[C@@H]1C(=O)N2[C@@H]1SC(C)(C)[C@@H]2C(=O)O [oxacillin], the “inhibition” value is reported as 1.32% (inactive).
With CC(=C(CCOC(=O)C(C)C)SSC(CCOC(=O)C(C)C)=C(C)N(C=O)Cc1cnc(C)nc1N)N(C=O)Cc1cnc(C)nc1N (stereo in doubt) [sulbutiamine] the “inhibition” value was -4.54% (inactive).
With c1ccc2c(c1)Sc1ccccc1N2C[C@H]1CN2CCC1CC2 [levomequitazine] the “inhibition” value was -13.9% (inactive).
For CCCC(=O)Nc1cccc(NC(=O)c2ccccc2Br)c1, the “inhibition” value was -0.66% (inactive).
In the case of C[C@@H]1COC(Nc2ccc3ncnc(Nc4ccc(OCc5nccs5)c(Cl)c4)c3c2)=N1, the “inhibition” value is reported as -4.19% (inactive).
CNC(=O)c1ccc(-c2cnc3ncc(Cc4ccc5ncccc5c4)n3n2)cc1F was tested, and the “inhibition” value was 7.85% (inactive).
For O=C(O)/C=C\c1c[nH]cn1 [cis-Urocanic acid], the “inhibition” value was 1.12% (inactive).
For CCC(=O)O[C@@H](O[P@@](=O)(CCCCc1ccccc1)CC(=O)N1C[C@H](C2CCCCC2)C[C@H]1C(=O)O)C(C)C [fosinopril], the “inhibition” value was 3.18% (inactive).
O=C(O)C(=O)c1cn(Cc2ccccc2)c2ccc(-c3ccc(OC(F)(F)F)cc3)cc12 [tiplaxtinin] was tested, and the “inhibition” value was 4.09% (inactive).
With NC[C@H](O)c1ccc(O)c(O)c1 [norepinephrine] the “inhibition” value was -1.61% (inactive).
C1CCN2C[C@@H]3C[C@@H](CN4CCCC[C@@H]34)[C@H]2C1 [sparteine-sulfate] was tested, and the “inhibition” value was -2.55% (inactive).
In the case of COc1ccc2c3c1O[C@H]1C[C@@H](O)C=C[C@@]31CCN(C)C2 [galantamine], the “inhibition” value is reported as 0.3% (inactive).
In the case of c1ccc(CC2=NCCN2)cc1 [tolazoline], the “inhibition” value is reported as -0.69% (inactive).
For CC(C)(C)OC(=O)N[C@H]1CCCCC/C=C\[C@@H]2C[C@@]2(C(=O)NS(=O)(=O)C2CC2)NC(=O)[C@@H]2C[C@@H](OC(=O)N3Cc4cccc(F)c4C3)CN2C1=O [danoprevir], the “inhibition” value was -1.76% (inactive).
For CN(C)CCN1C(=O)c2cccc3cc(NC(N)=O)cc(c23)C1=O [unbs-5162], the “inhibition” value was -2.03% (inactive).
In the case of CC(C)(COP(=O)(O)OP(=O)(O)OC[C@H]1O[C@@H](n2cnc3c(N)ncnc32)[C@H](O)[C@@H]1OP(=O)(O)O)[C@@H](O)C(=O)NCCC(=O)NCCS [coenzyme-A], the “inhibition” value is reported as 2.93% (inactive).
